The values that follow come from the supplement of paper PMC7858590.

This experiment has as its system human monocyte-derived macrophages (polarized). Nature of the experiment: cell shape (eccentricity) Z-score vs DMSO control; higher = more elongated, M2-like morphology. The following applies: 5 µM; 24 h; macrophage state: M1-polarized (IFNg + TNFa), cytokines present during treatment. The protocol:
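Primary-screen hits were rescreened on polarized hMDMs with the differentiating cytokines (IL-4 + IL-13 or IFNg + TNFa) kept in the medium during treatment with compound at 5 uM for 24 h. The eccentricity Z-score vs DMSO wells is averaged over experiments.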
In the case of `COc1ccc2c(c1OC)CN(C)CCc1cc3c(cc1C(=O)C2)OCO3`, the “cell shape (Z-score)” value is -5.59.
As for `CCN(CC)C(=S)SSC(=S)N(CC)CC`, the “cell shape (Z-score)” value is -3.98.
The figure for `COc1ccc(OC)c(-c2nnc3n2N=C(c2ccc(OC)c(OC)c2)CS3)c1` is 13.8; for `COc1cc(Nc2ncc(F)c(Nc3ccc4c(n3)NC(=O)C(C)(C)O4)n2)cc(OC)c1OC` it is -14.9; for `CC1(CCOC2OC(CO)C(O)C(O)C2O)CCC2C(=CCC3C(C)(C(=O)O)CCCC23C)C1` (centres undefined) it is -2.26.
For the compound `CC1(C)CC[C@]2(C(=O)O)CC[C@]3(C)C(=CCC4[C@@]5(C)CC[C@@H](O)C(C)(C)C5CC[C@]43C)C2C1` (some centres undefined), the “cell shape (Z-score)” value is -1.9.
The figure for `C=CCn1c(=O)c2cnc(Nc3ccc(N4CCN(C)CC4)cc3)nc2n1-c1cccc(C(C)(C)O)n1` is 5.45; for `Cc1c(-c2ccnc(Nc3ccc(N4CCNCC4)cc3)n2)sc(=O)n1C` it is 7.79.
The same measure for `COc1c(OC)c2occc2c2oc(=O)ccc12`: -1.24; for `CC1(C)CCC(c2ccc(Cl)cc2)=C(CN2CCN(c3ccc(C(=O)NS(=O)(=O)c4ccc(N[C@H](CCN5CCOCC5)CSc5ccccc5)c(S(=O)(=O)C(F)(F)F)c4)cc3)CC2)C1`: 4.31; for `C#Cc1cccc(Nc2ncnc3cc(OCCOC)c(OCCOC)cc23)c1`: 11.8.
Regarding `CNC(=O)c1cc(Oc2ccc(NC(=O)Nc3ccc(Cl)c(C(F)(F)F)c3)cc2)ccn1`, the “cell shape (Z-score)” value came out at 14.
As for `CC1=CC(=O)CC2C1(C)CCC(C)C2(C)CC/C(C)=C\C(=O)O` (centres undefined), the “cell shape (Z-score)” value is -1.21.
Regarding `CC[C@]1(O)C[C@@H]2CN(CCc3c([nH]c4ccccc34)[C@@](C(=O)OC)(c3cc4c(cc3OC)N(C)[C@H]3[C@@](O)(C(=O)OC)[C@H](OC(C)=O)[C@]5(CC)C=CCN6CC[C@]43[C@@H]65)C2)C1`, the “cell shape (Z-score)” value amounted to 6.51.
